Values without a mark were called inactive.
Test system: HCC1569
Test: H1.0 immunofluorescence intensity relative to DMSO (% of DMSO); higher = stronger H1.0 induction, active = 140 or more
Settings: concentration: 10 µM; 24 h
Outline: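 Treatment: HCC1569 and TDF cells, 800 per well in 384-well plates with RPMI and 10% FBS, were given compounds at 10 µM for 24 h at 37 °C, in triplicate. Readout: after 3.7% formaldehyde fixation, cells were stained with a rabbit anti-H1.0 antibody, an AlexaFluor 647 secondary and DAPI. Reported values are H1.0 nuclear intensity or cell number as percent of the plate control, taken as the median of replicates, with positional smoothing for HCC1569.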
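Also: TDF is a line of transformed human dermal fibroblasts of mesenchymal origin.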

Row | SMILES | H1.0 immunofluorescence intensity
1 | Cc1[nH]c(=O)c(C#N)cc1-c1ccncc1 [Milrinone] | 103
2 | O=C1CSC(c2cccc(Br)c2)N1c1cc(Cl)ccc1O (stereo not given) | 103
3 | CC1C(=O)N=C2Nc3cccc(Cl)c3CN21 (stereo not given) [Quazinone] | 96.3
4 | COc1cc2c(cc1O)CCC1C2CCC2(C)C(O)CCC12 (stereo not given) [2-methoxyestradiol] | 156 (active)
5 | Br.C=CCN1CCc2c(cc(O)c(O)c2Br)C(c2ccccc2)C1 (stereo not drawn) [R(+)-6-Bromo-APB hydrobromide] | 99.2
6 | NC(CO)C(=O)NNCc1ccc(O)c(O)c1O (stereo not given) [Benserazide] | 97.6
7 | CN1CCc2cccc3c2C1Cc1ccc(O)c(O)c1-3.Cl (stereo not given) [Apomorphine hydrochloride hemihydrate] | 99.6
8 | CCCCCC=CCC=CCC=CCC=CCCCC(=O)O [Arachidonic acid] | 105
9 | Cc1nc(C(=O)N2CCC[C@H]2Cc2nnc(-c3ccccc3)o2)c(-c2ccccc2F)s1 | 95.5
10 | COc1cc2c(cc1OC)C(c1ccccc1)CN(C)CC2.O=C(O)C=CC(=O)O (stereo not given) | 92.5
11 | CC(=O)NCCc1ccc(O)c(O)c1 [N-Acetyldopamine monohydrate] | 91.4
12 | CS(=O)(=O)CCNCc1ccc(-c2ccc3ncnc(Nc4ccc(OCc5cccc(F)c5)c(Cl)c4)c3c2)o1 [Lapatinib] | 151 (active)
13 | O=C1NC(=O)C(c2cnc3ccccn23)=C1c1cn2c3c(cc(F)cc13)CN(C(=O)N1CCCCC1)CC2 | 176 (active)
14 | COc1ccc2c(c1)c(CC(=O)O)c(C)n2C(=O)c1ccccc1 [1-benzoyl-5-methoxy-2-methylindole-3-acetic acid] | 93.1
15 | Nc1nc(=O)c2ncc(=O)[nH]c2[nH]1 [Isoxanthopterin] | 94.9
16 | COc1cc(C=CC(=O)CC(=O)C=Cc2ccc(O)c(OC)c2)ccc1O [Curcumin] | 139
17 | CCCCCCCCCCCC=CCCCCCCC(=O)O [8(Z)-Eicosenoic acid] | 103
18 | CCCCCC(O)C=CC=CCC=CCCCCCCC(=O)O (stereo not given) | 94.6
19 | O=C(C=Cc1ccc(O)cc1)CC(=O)C=Cc1ccc(O)cc1 [Bis demethoxycurcumin] | 94.4
20 | CC1CCC2(OC1)OC1CC3C4CCC5CC(O)CCC5(C)C4CCC3(C)C1C2C (stereo not given) [Sarsasapogenin] | 107

Row | SMILES | H1.0 immunofluorescence intensity
21 | CCOC(=O)C12CC1C(=NO)c1ccccc1O2 (stereo not given) | 97.2
22 | CNc1cc(NS(=O)(=O)c2ccc(N)cc2)nc(NC)n1.Cl.Cl [Ro 04-6790 dihydrochoride] | 84.4
23 | CN(C)CCCN1c2ccccc2CCc2ccccc21.Cl [Imipramine hydrochloride] | 105
24 | Nc1nc(OCc2cc(Br)cs2)c2[nH]cnc2n1 [6-[(4-bromo-2-thienyl)methoxy]-1H-purin-2-amine] | 113
25 | CN1CCC(c2c(O)cc(O)c3c(=O)cc(-c4ccccc4Cl)oc23)C(O)C1 (stereo not given) [Alvocidib] | 111
26 | Cl.Cl.Cl.Ic1ccc(N2CCN(Cc3c[nH]c4ncccc34)CC2)cc1 [L-750,667 trihydrochloride] | 108
27 | CCCCCCCCCCCCCC=CC(O)C(CO)N(C)C (stereo not given) [N,N-Dimethylsphingosine] | 101
28 | CCCCCC(O)C=CC=CCC=CCCCC(=O)O (stereo not given) | 97.1
29 | COc1ccc(-c2ccc3c(N4CCOCC4)nc(N4CC(C)OC(C)C4)nc3n2)cc1CO (stereo not given) | 164 (active)
30 | Cc1ccc(-c2ncc(Cl)cc2-c2ccc(S(C)(=O)=O)cc2)cn1 [Etoricoxib] | 92.2
31 | Cc1ccc(C(=CCN2CCCC2)c2ccccn2)cc1.Cl [Triprolidine hydrochloride] | 90
32 | COC(=O)Nc1nc2ccc(C(=O)c3ccccc3)cc2[nH]1 [Mebendazol] | 127
33 | CN(C)CCOc1cc(-c2cn[nH]c2)ccc1NC(=O)C1COc2ccccc2O1 (stereo not given) | 112
34 | CN(C)CC(=O)Nc1ccc2[nH]c(=O)c3ccccc3c2c1.Cl.O | 91.3
35 | Cc1ccccc1C(C(=O)NC1CCCCC1)N(C(=O)Cn1ccnc1C)c1cccc(F)c1 (stereo not given) | 105
36 | CC(C)NCC(O)c1ccc(O)c(O)c1.Cl (single isomer, unassigned; (-)) [(-)-Isoproterenol hydrochloride] | 93.8
37 | S=C([S-])OC1CC2CC1C1CCCC21.[K+] [D-609 potassium] | 102
38 | COc1ccc(/C=C2\COc3ccc(C)cc3C2=O)cc1O | 134
39 | CCCCCC=CC=C1C(=O)C=CC1CC=CCCCC(=O)O (stereo not given) [15d-Prostaglandin J2] | 104
40 | O=C(O)c1cccnc1C(=O)O [Quinolinic acid] | 99.9

From the supplement of paper PMC7156485
